Assay results: PubChem BioAssay (NCATS)
“And” between values parts separate entries of the source, which are not always exact repeats. Identical values can stand only once. Inconclusive results are not listed. The source made the active and inactive calls. Calls come from the whole dose curve; as a rule, active = well fitted curve in the direction sought with a large enough effect; inconclusive = small, poorly fitted or top-dose-only effect, or another doubt; inactive = no such curve, though single readings can be large; an effect the other way counts as inactive or inconclusive.

Legend:
[1] = target: Arylsulfatase A (Homo sapiens) (UniProt P15289); experiment: qHTS screen for enhancers of Arylsulfatase A (ASA1): LOPAC Validation Assay (AID 720538); conditions: ASA enzyme activity, LOPAC qHTS enhancer assay; series mostly up to 57.5 µM
Procedure, shortened: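 SV40-transformed fibroblasts from an MLD patient (ASA-I179S) were treated with compound for 48 h at 37 C. They were then lysed with 0.5 mM pNCS substrate (final) for 14 h at room temperature and stopped with NaOH; signal read by fluorescence (Ex 525/Em 598 nm), with increase denoting enhanced activity.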

[2] = qHTS for compounds that reverse cellular toxicity of Amyloid beta (A-beta) peptide in yeast: LOPAC Validation Assay (AID 720559); conditions: yeast expressing A-beta; series mostly up to 46.1 µM;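 note: plate controls were DMSO for no effect and equimolar ferric chloride plus clioquinol rescue for full effect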
Procedure, shortened: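 Yeast expressing toxic A-beta grown with pinned compounds at 30 C for 48 hr. Growth measured as absorbance at 600 nm; data normalized to DMSO and to an equimolar FeCl3/clioquinol mixture as positive control.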

[3] = qHTS for Activators of Parkin Expression: LOPAC Validation Assay (NLuc Reporter) (AID 720572;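 note: 0% = DMSO and 100% = positive control compound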); conditions: Parkin promoter NanoLuc reporter cells, luminescence, percent of positive control, DMSO as zero; series mostly up to 46.1 µM
Procedure, shortened: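 Parkin promoter-driven FLuc/NLuc neuronal reporter cells; 24 h plating, 7-pt dose response, 24 h at 37 C/5% CO2; FLuc then NanoLuc reagent, 10 min each, luminescence; DMSO/positive control normalized.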

[4] = qHTS for Activators of Parkin Expression: LOPAC Validation Assay (FLuc Reporter) (AID 720573;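 note: 0% = DMSO and 100% = positive control compounds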); conditions: Cell line, PRKN promoter firefly luciferase reporter, vehicle wells = 0, positive control = 100%; series mostly up to 46.1 µM
Procedure, shortened: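 Neuronal cell line stably expressing FLuc/NLuc coincidence reporter under the Parkin promoter, 1,500 cells/well, dosed 24 h after seeding in 7-point series for 24 h at 37 C. FLuc luminescence read; normalized to DMSO and positive control (100%).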

[5] = target: T1, Hexokinase-4 (Homo sapiens) + Glucokinase regulatory protein (Homo sapiens) (UniProt P35557+Q14397); experiment: qHTS assay for inhibitors of recombinant human GCK-GKRP interaction: Diaphorase-coupled assay (AID 743205); conditions: G6PDH/diaphorase resorufin fluorescence; series mostly up to 57.5 µM
Procedure, shortened: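 Compounds pre-incubated 20 min with substrate, then 10 nM GST-GCK with 10 nM FLAG-GKRP added. GCK activity coupled via G6PDH and diaphorase to resorufin (5 mM glucose, 0.4 mM ATP, 0.15 mM NADP+, pH 7.6), read kinetically over 30 minutes at Ex 525/Em 590 nm.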

[6] = target: T1, Hexokinase-4 (Homo sapiens) + Glucokinase regulatory protein (Homo sapiens); experiment: qHTS assay for inhibitors of recombinant human GCK-GKRP interaction: HTRF assay (AID 743207); conditions: recombinant GCK-GKRP HTRF binding, 60 min, with sorbitol-6-phosphate; series mostly up to 57.5 µM;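 note: 0% = DMSO with GCK present and -100% = DMSO wells lacking GCK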
Procedure, shortened: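 HTRF binding of 5 nM GST-GCK and 5 nM FLAG-GKRP with 2 uM S6P in pH 7.1 Hepes buffer (MgCl2, KCl, DTT, Tween 20, BSA). Anti-FLAG XL665 and anti-GST donor added, 60 min at room temperature; 665/615 nm read, normalized to with- and without-GCK controls.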

[7] = qHTS Assay for Identifying Gametocytocidal Compounds (AID 743244); note: potency is the fitted concentration of half-maximal effect;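 for max response: % is set by controls: 0 for no effect and ±100 for the full control effect; actives lower the fluorescent signal which means gametocytes are killed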; conditions: P. falciparum 3D7 stage III-V gametocytes, alamarBlue, 72 h; max response: hits give low values
Procedure, shortened: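 A resazurin-based viability read-out was applied to mature P. falciparum gametocytes: 72 h compound treatment, then 24 h dye incubation, with falling fluorescence signalling gametocytocidal effect.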

[8] = target: Tyrosine-protein kinase Yes (Homo sapiens) (UniProt P07947); experiment: qHTS for small molecule inhibitors of Yes1 kinase: Primary Screen (AID 686947); conditions: Yes1 kinase biochemical qHTS inhibition; series mostly up to 76.9 µM; note: potency is the fitted concentration of half-maximal effect; nearly all actives have a fitted effect of over 60% in size
Procedure, shortened: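 Yes1 (4 nM) preincubated 20 min with compound, then 60 min room-temperature reaction with 0.1 mM ATP and 0.3 mg/mL poly(E4Y) in pH 7.5 Tris, 10 mM MgCl2. ADP measured by ADP-Glo luminescence, normalised to enzyme/no-enzyme controls.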

[9] = qHTS for small molecule inhibitors of Yes1 kinase: Counter Assay (AID 686950); conditions: series mostly up to 76.9 µM;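 note: no kinase present so only ADP-Glo detection of a fixed ADP amount is tested; luminescence from ADP-Glo reporting ADP in a fixed ATP and ADP mixture; 0% = DMSO wells with ATP plus ADP and -100% = ATP-only wells without ADP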
Procedure, shortened: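 Luminescence read-out from ADP-Glo quantifies a fixed ADP amount (0.02 mM ADP with 0.08 mM ATP) after 60 min at room temperature; signal is normalized between DMSO wells with ATP/ADP and with 0.1 mM ATP alone.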

T1 sequence (P35557 whole entry, looked up): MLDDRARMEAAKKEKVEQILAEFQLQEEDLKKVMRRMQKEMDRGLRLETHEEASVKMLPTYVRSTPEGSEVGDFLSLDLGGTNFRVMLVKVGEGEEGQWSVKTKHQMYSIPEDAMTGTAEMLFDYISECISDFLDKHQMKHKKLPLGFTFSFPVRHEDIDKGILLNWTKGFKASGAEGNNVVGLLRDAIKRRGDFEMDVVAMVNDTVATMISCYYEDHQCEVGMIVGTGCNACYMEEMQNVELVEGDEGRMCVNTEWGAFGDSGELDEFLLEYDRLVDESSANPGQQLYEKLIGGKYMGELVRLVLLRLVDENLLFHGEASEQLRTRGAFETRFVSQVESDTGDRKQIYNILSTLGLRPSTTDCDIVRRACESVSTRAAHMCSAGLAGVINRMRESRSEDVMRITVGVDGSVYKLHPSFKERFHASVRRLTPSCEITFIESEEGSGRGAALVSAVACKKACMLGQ
T1 sequence (Q14397 whole entry, looked up): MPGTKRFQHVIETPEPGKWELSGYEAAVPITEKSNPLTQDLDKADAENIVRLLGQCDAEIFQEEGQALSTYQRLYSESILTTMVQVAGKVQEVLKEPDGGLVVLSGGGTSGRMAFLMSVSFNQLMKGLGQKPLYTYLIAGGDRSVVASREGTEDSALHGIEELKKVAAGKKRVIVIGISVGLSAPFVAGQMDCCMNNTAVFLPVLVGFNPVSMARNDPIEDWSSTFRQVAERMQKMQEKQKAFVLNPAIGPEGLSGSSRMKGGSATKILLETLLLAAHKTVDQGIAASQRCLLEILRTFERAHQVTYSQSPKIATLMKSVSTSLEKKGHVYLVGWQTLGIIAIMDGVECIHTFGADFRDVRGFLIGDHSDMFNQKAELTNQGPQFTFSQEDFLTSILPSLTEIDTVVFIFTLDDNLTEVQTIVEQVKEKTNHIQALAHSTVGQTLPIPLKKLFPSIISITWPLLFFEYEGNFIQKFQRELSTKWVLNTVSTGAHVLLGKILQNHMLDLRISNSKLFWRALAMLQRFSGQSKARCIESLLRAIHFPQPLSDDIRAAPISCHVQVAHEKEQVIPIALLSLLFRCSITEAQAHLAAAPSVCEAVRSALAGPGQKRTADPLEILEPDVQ
Chain of Arylsulfatase A (Homo sapiens) (P15289 whole entry, looked up): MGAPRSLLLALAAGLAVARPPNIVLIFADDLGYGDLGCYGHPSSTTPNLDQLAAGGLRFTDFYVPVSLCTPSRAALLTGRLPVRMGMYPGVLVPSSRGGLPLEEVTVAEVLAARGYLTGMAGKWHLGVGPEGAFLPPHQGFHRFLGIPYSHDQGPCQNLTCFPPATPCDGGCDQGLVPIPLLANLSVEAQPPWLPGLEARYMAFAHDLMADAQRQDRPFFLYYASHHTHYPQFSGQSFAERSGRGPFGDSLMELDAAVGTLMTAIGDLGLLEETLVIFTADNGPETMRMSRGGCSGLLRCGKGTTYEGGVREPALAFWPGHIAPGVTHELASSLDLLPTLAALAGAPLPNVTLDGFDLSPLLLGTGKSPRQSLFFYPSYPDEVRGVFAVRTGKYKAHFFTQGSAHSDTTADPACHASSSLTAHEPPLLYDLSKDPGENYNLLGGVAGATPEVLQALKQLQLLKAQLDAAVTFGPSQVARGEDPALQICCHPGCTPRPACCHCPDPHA
Chain of Tyrosine-protein kinase Yes (Homo sapiens) (P07947 whole entry, looked up): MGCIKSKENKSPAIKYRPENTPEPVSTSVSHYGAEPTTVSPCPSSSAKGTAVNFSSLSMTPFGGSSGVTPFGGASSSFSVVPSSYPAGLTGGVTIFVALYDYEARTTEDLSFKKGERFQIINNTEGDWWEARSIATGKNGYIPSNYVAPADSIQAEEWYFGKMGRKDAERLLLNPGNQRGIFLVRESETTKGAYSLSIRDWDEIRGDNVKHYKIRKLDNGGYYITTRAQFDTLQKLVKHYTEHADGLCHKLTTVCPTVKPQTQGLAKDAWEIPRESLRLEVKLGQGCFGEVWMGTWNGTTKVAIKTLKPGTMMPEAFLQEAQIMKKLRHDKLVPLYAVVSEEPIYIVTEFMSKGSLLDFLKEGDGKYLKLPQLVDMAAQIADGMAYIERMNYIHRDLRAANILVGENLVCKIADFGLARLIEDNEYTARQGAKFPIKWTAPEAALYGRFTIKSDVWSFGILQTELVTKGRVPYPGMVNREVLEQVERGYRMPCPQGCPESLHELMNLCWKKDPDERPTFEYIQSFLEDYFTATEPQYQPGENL

C[N+](C)(C)CCO
inactive: outcome [1] | outcome [2] | outcome [3] | outcome [4] | outcome [5] | outcome [6] | max response [7] 1.6% and 15%

OC[C@]1(O)OC[C@@H](O)[C@H](O)[C@@H]1O
inactive: max response [7] 13.1%

CCN1C(=O)c2ccccc2C1Nc1ccc(OCCN2CCCCC2)cc1 (stereo not given)
inactive: max response [7] -8.48%

CCC(C(=O)NC(=O)NC(C)=O)c1ccccc1 (stereo not given)
inactive: max response [7] -11.8%

CCCCCC1Nc2cc(C(F)(F)F)c(S(N)(=O)=O)cc2S(=O)(=O)N1 (stereo not given)
inactive: max response [7] 13.4%

CC(C)OC(=O)c1cc2c(OCC(O)CNC(C)(C)C)cccc2[nH]1 (stereo not given)
inactive: max response [7] 0.786%

CN(C)c1cc2c(Nc3ccc4c(cnn4Cc4ccccc4)c3)ncnc2cn1
active: Potency [8] 0.207 µM
inactive: outcome [9] | outcome [1] | outcome [2] | outcome [5] | outcome [6]

NC(N)=NCCCCN=C(N)N
inactive: outcome [1] | outcome [2] | outcome [3] | outcome [4] | outcome [5] | outcome [6]

CCCCCC(=O)O[C@]1(C(C)=O)CC[C@H]2[C@@H]3CCC4=CC(=O)CC[C@]4(C)[C@H]3CC[C@@]21C
inactive: max response [7] 7.11%

CC(CCc1ccc2c(c1)OCO2)NN (stereo not given)
inactive: max response [7] 15.4%

O=[N+]([O-])c1ccc(-c2nc(-c3ccc(F)cc3)c(-c3ccncc3)[nH]2)cc1
inactive: outcome [1] | outcome [2] | outcome [3] | outcome [4] | outcome [5] | outcome [6] | max response [7] -10.7%

COc1cccc2c1[C@@H]1CN(CCCCn3c(=O)[nH]c4c(sc5ncc(-c6ccccc6)nc54)c3=O)C[C@@H]1CO2
inactive: outcome [2] | outcome [3] | outcome [4] | outcome [5] | outcome [6] | max response [7] 22.3%

Cc1ccccc1C(=O)N1CC/C(=N\OS(=O)(=O)O)c2ccc(Cl)cc21
inactive: max response [7] 0.506%

Cn1cnc2c(NCc3ccccc3)nc(NCCO)nc21
inactive: outcome [1] | outcome [2] | outcome [3] | outcome [4] | outcome [5] | outcome [6] | max response [7] 11.6%

Cc1nn(-c2ccccc2)c(C)c1/C=N/N1CCN(Cc2ccccc2)CC1
inactive: outcome [1] | outcome [2] | outcome [3] | outcome [4] | outcome [5] | outcome [6] | max response [7] 1.48%

CCN(CC)CCNC(=O)c1ccc(NS(C)(=O)=O)cc1
inactive: outcome [1] | outcome [5] | outcome [6] | max response [7] -10.8%

N[C@@H](Cn1ccc(=O)c(O)c1)C(=O)O
inactive: outcome [1] | outcome [2] | outcome [3] | outcome [4] | outcome [5] | outcome [6] | max response [7] 9.87%

CCCCCCCCCCCCCCCCCCNC(=O)OC1CCN(C(=O)OC[C@H](COC(=O)N(Cc2cccc[n+]2CC)C(=O)c2ccccc2OC)OC)CC1
active: Potency [7] 15.8 µM

CC(C)N(CCC(=O)c1ccc2ccccc2c1)Cc1ccccc1
inactive: outcome [1] | outcome [2] | outcome [3] | outcome [4] | outcome [5] | outcome [6]

O=C1NC(c2cccc([N+](=O)[O-])c2)=CCN1c1ccccc1O
inactive: outcome [1] | outcome [2] | outcome [3] | outcome [4] | outcome [5] | outcome [6]

Nc1ncnc2n[nH]c(Nc3ccc(F)cc3)c12
inactive: outcome [1] | outcome [2] | outcome [3] | outcome [4] | outcome [5] | outcome [6] | max response [7] 6.51%

O=C1NC(=O)/C(=C/c2ccc3c(c2)OC(F)(F)O3)S1
inactive: outcome [1] | outcome [2] | outcome [3] | outcome [5] | outcome [6] | max response [7] -20.1%

Clc1ccc2c(c1)N=C(N1CCNCC1)c1ccccc1N2
inactive: outcome [1] | outcome [2] | outcome [3] | outcome [4] | outcome [5] | outcome [6]

CC(C(=O)O)c1ccc(/C=C2\CCCCC2=O)cc1 (stereo not given)
inactive: max response [7] -9.38%

CC1(C)O[C@@H]2C[C@H]3[C@@H]4CCC5=CC(=O)C=C[C@]5(C)[C@@]4(F)[C@@H](O)C[C@]3(C)[C@]2(C(=O)CO)O1
inactive: max response [7] -0.0995%

COC(=O)C1=CO[C@@H](O)[C@@H]2C(CO)=CC[C@H]12
inactive: outcome [1] | outcome [2] | outcome [3] | outcome [4] | outcome [5] | outcome [6]
